Rows were chosen to be rich in hits. Some 8.1% of all compounds tested hit in one or more screens of this group.
ClpP mod = qHTS Assay for Activators of ClpP; ATP-dependent Clp protease proteolytic subunit (Bacillus subtilis (strain 168)), P80244; purified B. subtilis ClpP, FRET peptide cleavage, 20 min; Potency, µM (highest dose often 57.5 µM); actives 1.9% (n = 340,000); AID 651965, 2013; active = well fitted falling curve with a large enough effect; inconclusive = small, poorly fitted or top-dose-only effect; inactive = no such curve, though single readings can be large or run the other way; note: the source files actives as falling curves though it sought activators and does not explain the sign; nearly all actives have a fitted effect of over 65% in size
Target sequence (P80244 whole entry, looked up): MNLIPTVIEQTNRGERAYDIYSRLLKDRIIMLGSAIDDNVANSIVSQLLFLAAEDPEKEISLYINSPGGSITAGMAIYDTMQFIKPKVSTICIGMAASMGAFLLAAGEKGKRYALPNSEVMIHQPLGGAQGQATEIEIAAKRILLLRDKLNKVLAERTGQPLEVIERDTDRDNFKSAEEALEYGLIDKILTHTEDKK
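ClpP 10 microg/mL final, pH 8 Tris/KCl buffer with BSA, glycerol, Tween-20; compound pinned in; FRET-FV substrate; RT 20 min; Ex320/Em430; ΔFRET vs ADEP 5.8 microM, DMSO, no enzyme.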
Epigenetic reg = Quantitative High-Throughput Screen for Regulators of Epigenetic Control | murine LDR cells, GFP reporter derepression, 30 h | actives 0.2% (n = 280,000) | AID 1865, 2009 | Potency, µM (top dose mostly 53.9 µM), usual class: activators; note: nearly all actives have a fitted effect of over 60% in size
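In this reporter-derepression format, murine cells bearing a silenced integrated CMV-GFP locus incubate with test compound (30 h, 37 C), then are washed and imaged; fluorescent objects of 20–120 um count as induced cells.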
Sfp PPTase inh = qHTS Assay for Inhibitors of Bacillus subtilis Sfp phosphopantetheinyl transferase (PPTase). actives 3.5% (n = 310,000). Biochemical Sfp PPTase activity, qHTS. Potency, µM, actives largely listed as inhibitors;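 note: the enzyme is Sfp with the accession as filed and its product quenches rhodamine fluorescence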
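Buffer: 50 mM Hepes-Na pH 7.6, 10 mM MgCl2, 0.01% Nonidet P-40, 0.01% BSA. Enzyme 15 nM, pre-exposed to compound 15 min; substrates then added and fluorescence change tracked over 30 min.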
PINK1 modulator = A Quantitative High throughput Screen to Identify Chemical Modulators of PINK1 Expression; PINK1 immunofluorescence, high-content cytometry, 24 h; Potency, µM (doses to about 76.6 µM), hits mostly activators; actives 0.2% (n = 410,000); AID 624263, 2012; active = well fitted activation curve with a large enough effect; inconclusive = small, poorly fitted or top-dose-only effect; cell line not stated here; note: nearly all actives have a fitted effect of over 65% in size
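PINK1 protein level read as immunofluorescence by microplate cytometer in a fixed, stained stable cell line after 24 h exposure to five compound concentrations, with CCCP as control.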
VP16 counter = VP16 counterscreen qHTS for inhibitors of ROR gamma transcriptional activity; actives 3.5% (n = 310,000); Potency, µM (top dose mostly 53.6 µM), hits mostly inhibitors; Drosophila S2 Gal4-VP16 UAS-luciferase, luminescence, 20 h; AID 2546, 2010;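 note: Gal4-VP16 expression switched on by copper sulfate through the metallothionein promoter; nearly all actives have a fitted effect of over 50% in size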
RORgamma inh = qHTS for inhibitors of ROR gamma transcriptional activity | Nuclear receptor ROR-gamma (Mus musculus), P51450 | Drosophila S2 Gal4-RORgamma UAS-luciferase reporter, 20 h | Potency, µM (top dose mostly 53.6 µM), actives largely listed as inhibitors | actives 5.4% (n = 310,000); note: nearly all actives have a fitted effect of over 60% in size
Target sequence (P51450 whole entry, looked up, the tested form may be a part): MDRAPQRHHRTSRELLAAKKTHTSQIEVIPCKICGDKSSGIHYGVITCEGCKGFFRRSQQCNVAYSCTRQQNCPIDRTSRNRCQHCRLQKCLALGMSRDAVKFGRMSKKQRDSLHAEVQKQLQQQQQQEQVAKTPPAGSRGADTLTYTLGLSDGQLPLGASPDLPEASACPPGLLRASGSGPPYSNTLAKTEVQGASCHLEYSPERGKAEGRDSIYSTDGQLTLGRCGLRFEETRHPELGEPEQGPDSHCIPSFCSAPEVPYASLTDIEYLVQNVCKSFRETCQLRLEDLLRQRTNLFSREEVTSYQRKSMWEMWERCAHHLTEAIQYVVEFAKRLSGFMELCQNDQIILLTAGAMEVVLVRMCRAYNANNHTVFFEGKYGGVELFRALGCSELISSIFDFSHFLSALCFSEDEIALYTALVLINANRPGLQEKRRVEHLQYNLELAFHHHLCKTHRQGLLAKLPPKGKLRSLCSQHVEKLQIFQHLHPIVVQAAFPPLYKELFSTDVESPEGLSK
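Compounds are pin-transferred onto Drosophila Schneider cells expressing a copper-inducible Gal4–ROR gamma transactivation domain fusion. After 1 hr, copper sulfate is added to 700 uM final; luciferase is read 20 hr later.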
Numbers stand for hits; - = inactive; ? = inconclusive; . = no result shown; ! = not active in a repeat; [ ] = another dose, or the depositor's remark. Unless noted, calls come from the whole dose curve; as a rule, active = well fitted curve in the direction sought with a large enough effect; inconclusive = small, poorly fitted or top-dose-only effect, or another doubt; inactive = no such curve, though single readings can be large; an effect the other way counts as inactive or inconclusive.

SMILES | ClpP mod | Epigenetic reg | Sfp PPTase inh | PINK1 modulator | VP16 counter | RORgamma inh
CCNC(=S)N/N=C(\C)c1cc2ccccc2o1 | - | - | - | - | 7.9µM | 3.5µM
O=C(Nc1ncccc1O)c1ccc(OCC2CCCO2)cc1 (stereo not drawn) | - | . | - | - | ? | 10µM
CCc1ccc2[nH]c(=O)c(CN(Cc3ccccc3)Cc3nnnn3C(C)(C)C)cc2c1 | - | . | . | - | . | .
CCN(CC(=O)N(CC(C)C)c1c(N)n(CC(C)C)c(=O)[nH]c1=O)Cc1nc2ccccc2c(=O)[nH]1 | - | - | - | - | ? | 4µM
Cn1cc(C(=O)c2ccc(Cl)cc2Cl)cc1C(=O)N/N=C(\N)COc1ccc(Cl)cc1 | . | - | - | - | 3.5µM | 1.4µM
COc1ccc(C)cc1NC(=O)C1CCN(S(=O)(=O)c2cc(Br)cc3c2N(C(C)=O)CC3)CC1 | - | - | . | - | . | .
CC(=O)c1cccc(NC(=O)Nc2ccc3c(c2)CCC3)c1 | - | . | - | - | 7.94µM | 7.08µM
C=CCOC(=O)N[C@H](/C(C(=O)OC)=C(\C)NCc1ccccc1)c1cccc(OC)c1 | . | - | - | . | - | -
Cc1cccc(C(=O)OCC(=O)NC(=O)c2ccccc2)c1O | 13µM | . | . | - | . | .
Cc1cc(C(=O)CSc2nc(N)cc(N)n2)c(C)n1CC1CCCO1 (stereo not drawn) | . | . | . | - | . | .
COCC(=O)Nc1cc(C(=O)N2CCCOc3c(cccc3OC)C2)c2c(c1)nc(C1CCC1)n2C | . | . | . | - | . | .
Cc1ccc(C(C)C)c(OCC(=O)Nc2cccc(-c3nc4ncccc4o3)c2)c1 | 22µM | - | . | - | . | .
O/N=C(/C[n+]1csc2ccccc21)c1ccccc1 | - | . | . | - | . | .
COc1cccc(CNC(=O)C23CN(Cc4ccccc4)CC2C(c2ccc([N+](=O)[O-])cc2)=NO3)c1 (stereo not drawn) | - | - | - | - | - | -
COc1ccc(/C=C(\NC(=O)c2ccccc2)C(=O)NC2CCCCC2)cc1 | - | - | . | - | . | .
O=C(NCc1cccnc1)c1ccc2c(c1)C(=O)N(Cc1ccccc1)C2=O | - | . | - | - | - | -
CCOc1ccc(NC(=O)CN2C(=O)/C(=C3\SC(=S)N(C4CCS(=O)(=O)C4)C3=O)c3ccccc32)cc1 (stereo not drawn) | . | - | 56µM | - | - | -
O=C(O)c1ccccc1-c1ccccc1C(=O)NCc1ccccc1F | 8.9µM | . | - | - | - | -[1.91 µM]
O=C(CNC(=O)c1ccccc1)NCCc1ccc(O)c(O)c1 | . | . | 50µM | . | - | -
CN(C)CCCOC(=O)c1sc2ccccc2c1Cl | . | - | - | - | - | -
CCC(=O)N1c2ccccc2CC1C(=O)NCCN1CCN(c2cccc(C(F)(F)F)c2)CC1 (stereo not drawn) | - | - | . | - | . | .
CCc1cc2c(cc3c(=O)n(CC(=O)N4CCC(C)CC4)nc(CC)n32)s1 | - | - | . | - | . | .
Cn1c(=O)c2c(nc(N/N=C/c3ccc(OC(=O)c4ccco4)cc3)n2Cc2ccccc2)n(C)c1=O | 28µM | - | ? | - | ? | -
COc1ccc(S(=O)(=O)NNc2nc(C)cc(C)n2)cc1[N+](=O)[O-] | - | . | 50.1µM | - | - | -
CC(=O)N1CCCc2cc(S(=O)(=O)N(C)CC(=O)Nc3ccc(C(C)C)cc3)ccc21 | - | - | . | - | . | .
SMILES | ClpP mod | Epigenetic reg | Sfp PPTase inh | PINK1 modulator | VP16 counter | RORgamma inh
O=C(NC(=S)Nc1ccccc1O)c1ccc(-c2ccc(Cl)cc2)o1 | - | - | - | - | 7.9µM | 3.2µM
O=C(/C=C/c1ccco1)N1CCN(c2ccccc2)CC1 | . | - | - | - | ? | -
Cc1cccc(NC(=O)Cn2c(=O)ccc3cc(S(=O)(=O)N4CCCC4)ccc32)c1C | - | - | . | - | . | .
CCc1cc2c(=O)n(Cc3ccco3)c(SCC(=O)N(C)C3CCS(=O)(=O)C3)nc2s1 (stereo not drawn) | . | - | 7.9µM | - | ? | 10µM
Cc1ccc(N=N/C(=C\O)C(=O)c2ccc(Cl)cc2)cc1 | . | - | - | - | ? | -
COc1cc(OC)c2cc(C(=O)N/N=C/c3ccccc3O)[nH]c2c1 | - | . | - | - | 5.62µM | 6.31µM
CN1CCS/C1=C/C=C1/SC(=S)N(Cc2ccccc2)C1=O | - | - | ? | - | - | -
O=C(O)c1cccc(N2C(=S)N=C(Nc3ccccc3)C23CCCCC3)c1 | - | - | - | - | -[10 µM] | -
Cc1cccc(C(=O)NC(=S)N2CCc3ccccc3C2)c1 | . | - | - | - | 3.55µM | 1.41µM
CCOC(=O)c1c(-c2ccc(OC)cc2)csc1NC(=O)CCN1C(=O)c2ccccc2C1=O | - | - | 50.1µM | - | - | -
CCc1cccc(NC(=O)c2ccc3c(c2)c(C)c(C)n3Cc2ccc(F)cc2)c1 | 20µM | - | . | - | . | .
Cc1ccccc1C(=O)NNC(=S)NC(=O)c1cccs1 | - | . | - | - | 13µM | 7.9µM
O=C1Cc2cccc3cccc1c23 | 22µM | - | - | . | - | -
Cc1ccc2c(c1)Cc1c(nc(-c3ccc(F)cc3)nc1SCC(=O)N1CCCCC1)O2 | - | - | . | - | . | .
CCOC(=O)c1cc2cc(OC)ccc2nc1C | 31.6µM | - | - | - | - | ?
Cc1ccc(NC(=O)Cn2c(=O)ccc3cc(S(=O)(=O)N4CCC(C)CC4)ccc32)cc1Cl | - | - | . | - | . | .
CCC(C)c1ccccc1OCCn1c(CCNC(=O)C2CCCCC2)nc2ccccc21 (stereo not drawn) | - | . | . | - | . | .
Cc1cn2c(=O)cc(COc3ccc(NC(=O)c4ccccc4C)cc3)nc2s1 | - | - | . | ? | . | .
COc1ccc(-c2cn[nH]c2-c2ccc(OCc3ccc([N+](=O)[O-])cc3)cc2O)cc1 | - | - | - | - | 2µM | 2.8µM
Cc1ccc(C(C(=O)NC(C)(C)C)N(CC2CCCO2)C(=O)Cn2nnc(-c3ccc(C)o3)n2)cc1 (stereo not drawn) | - | - | 56µM | - | - | -
N#Cc1ccc(Oc2ccc(-c3cnc4ccccc4n3)cc2)cc1C#N | 20µM | - | - | - | - | -
CCOc1ccc(C(=O)N(Cc2ccc(OC)cc2)Cc2cc3cc(OC)ccc3[nH]c2=O)cc1 | 31.6µM | - | - | ? | ? | -
CCc1ccc2c(c1)/C(=C/C(=O)c1cccs1)C(=O)N2 | - | - | 45µM | - | 10µM | 5.6µM
COc1ccc(-c2oc3ccccc3c(=O)c2O)cc1 | . | - | - | . | - | ?
COc1cc(C(C#N)N2N=C(c3ccccc3)CC2c2ccccc2)ccc1O (stereo not drawn) | - | - | - | - | - | 7.9µM
Fc1ccc(/C=N/Nc2nccnc2Cl)cc1 | - | . | - | - | - | -
C/C(=N\NC(N)=O)c1ccc(-n2ccnc2)cc1 | . | - | - | - | - | -

Assay outcomes: PubChem BioAssay, National Center for Advancing Translational Sciences (NCATS)
